uPA generation: cell surface uPA generation inhibition | cell surface uPA generation assay, qHTS | Potency, µM (titrated, usually from 38.3 µM), inactives show at the top dose activity change, negative = inhibition, hits mostly inhibitors | 0.31% of 330,000 active; active means well fitted inhibition curve with a large enough effect; inconclusive means small, poorly fitted or top-dose-only effect; inactive means no such curve, though single readings can be large or run the other way; tested in mouse RAW 264.7 cells; further: potency means the concentration at half of the fitted maximal effect; nearly all actives have a fitted effect of over 55% in size
DT40 TDP1 no CPT: qHTS for Inhibitors of human tyrosyl-DNA phosphodiesterase 1 (TDP1): qHTS in cells in absence of CPT | DT40 Tdp1-/- hTDP1 cells, no CPT, ATP luminescence, 48 h | Potency, µM (highest dose often 46.2 µM), without a hit: at the highest dose activity change, negative = growth inhibition, actives largely listed as inhibitors | 15% of 420,000 active; further: potency means the concentration at half of the fitted maximal effect; nearly all actives have a fitted effect of over 55% in size
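Luminescent ATP content (CellTiter-Glo) served as the growth readout. Knockout chicken DT40 cells expressing human TDP1 were exposed to compounds without camptothecin for a minimum 48 hr at 37 °C.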
TDP1 cell CPT: DT40-hTDP1 cell growth loss with CPT. chicken DT40 Tdp1-/-;hTDP1 cells + 20 nM CPT, ATP luminescence, 48 h. Potency, µM (titrated, usually from 46.2 µM), for the others: at the top dose activity change, negative = growth inhibition, usual class: inhibitors. 12% of 420,000 active. AID 686979; further: potency means the concentration at half of the fitted maximal effect; nearly all actives have a fitted effect of over 55% in size
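Chicken DT40 Tdp1-/- cells stably complemented with human TDP1 were seeded at 400 cells/well in medium containing 20 nM camptothecin, exposed to pin-transferred compounds, and grown at 37 °C for at least 48 hr. Viability was read as ATP luminescence.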
HT1080NT lethal: kills 2HG-producing HT-1080-NT fibrosarcoma cells. HT-1080-NT fibrosarcoma viability, CellTiter-Glo ATP luminescence, 48 h. Potency, µM (highest dose often 46.1 µM), without a hit: at the highest dose activity, negative = less viability, hits mostly cytotoxic. 1.6% of 360,000 active;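 further: NT is the 2HG producing partner of a matched IDH1 knockdown line; potency means the concentration at half of the fitted maximal effect; 0% = DMSO-treated cells and -100% = media-only wells without cells; nearly all actives have a fitted effect of over 55% in size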
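A 48-hour cytotoxicity screen used HT-1080-NT cells plated 2 hours before compound delivery. ATP-based CellTiter-Glo luminescence measured viability, normalized to DMSO and no-cell controls.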
IL1B secr inh: blocks inflammasome-driven IL-1 beta release. THP-1 LPS/ATP IL-1B secretion, AlphaLISA, 16 h; active compounds read low. activity change, % at 57.5 µM. 4.7% of 360,000 active. AID 743279; in the data active means activity change below about -50%; inconclusive means mostly about -30% to -49%
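Secreted IL-1B measured by AlphaLISA bead assay after 16 h compound exposure of THP-1 cells; compounds (final up to 57.5 uM) added 1 h before LPS (250 ng/mL) and ATP (1.25 mM) stimulation; lower signal means less secretion.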
HT1080 IDH1KD tx: kills HT-1080 cells with IDH1 knockdown; Potency, µM (series often up to 46.1 µM), inactives show top-dose activity, negative = toxicity, hits mostly cytotoxic; HT-1080 IDH1 knockdown viability, ATP luminescence, 48 h; 2% of 360,000 active;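 further: potency means the concentration at half of the fitted maximal effect; 0% = DMSO wells and -100% = cell-free medium wells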
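After a 2 h attachment period, IDH1KD HT-1080 cells took pin-transferred compound for 48 h at 37 °C; ATP-based luminescence after 10 min room-temperature reagent incubation reported viability.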
The depositor's hits bear a star. The list is not random: actives were taken first. Their share in the collection is about 19%. Unless noted, the call rests on the fitted dose curve; in most records, active means well fitted curve in the direction sought with a large enough effect; inconclusive means small, poorly fitted or top-dose-only effect, or another doubt; inactive means no such curve, though single readings can be large; an effect the other way counts as inactive or inconclusive. Unless noted, on the % scale 0 is the no-effect control and ±100 the full control effect.

COc1ccc2c(c1)C(=NN)c1cc(OC)ccc1-2 was read as uPA generation -15%, DT40 TDP1 no CPT inconclusive, TDP1 cell CPT 16µM*, HT1080NT lethal -15%, IL1B secr inh -1 and HT1080 IDH1KD tx inconclusive.
CC(C)(C)NC(=O)CSc1nsc(SCC(=O)NC(C)(C)C)c1C#N was read as uPA generation 3%, DT40 TDP1 no CPT 16µM*, TDP1 cell CPT 23µM*, HT1080NT lethal -2%, IL1B secr inh 13 and HT1080 IDH1KD tx -5%.
For Cc1ccc(CNC(=O)c2ccc(N3CCC4(CC3)CC(c3cccc(Br)c3)=NO4)c(NC(=O)c3ccc(Br)cc3)c2)cc1 the results were uPA generation 5%, DT40 TDP1 no CPT -5%, TDP1 cell CPT -5%, HT1080NT lethal 16%, IL1B secr inh -1 and HT1080 IDH1KD tx 11%.
Screening CC1=C(C(=O)OCc2cc(C)on2)N2C(=O)[C@@H](NC(=O)OCc3cc(C)on3)[C@H]2SC1 returned uPA generation -15%, DT40 TDP1 no CPT -19%, TDP1 cell CPT -23%, HT1080NT lethal 10%, IL1B secr inh 13 and HT1080 IDH1KD tx 14%.
Screening CCN(CC)S(=O)(=O)c1cccc(C(=O)N/N=C/c2cccc(O)c2O)c1 returned uPA generation -8%, DT40 TDP1 no CPT 4.6µM*, TDP1 cell CPT 3.7µM*, HT1080NT lethal inconclusive, IL1B secr inh 0 and HT1080 IDH1KD tx inconclusive.
`COc1cc(Cl)c(C)cc1Nc1nc2ccccc2c2nnc(C)n12` gave DT40 TDP1 no CPT -15% and TDP1 cell CPT 0%.
For COc1ccccc1NC(=O)c1cc(S(=O)(=O)N2CCCCCC2)ccc1F the results were uPA generation -1%, DT40 TDP1 no CPT inconclusive, TDP1 cell CPT inconclusive, HT1080NT lethal -6%, IL1B secr inh inconclusive and HT1080 IDH1KD tx -5%.
COc1ccc(C(c2nnnn2C2CCCCC2)N2CCN(C)CC2)c(OC)c1 (stereo not drawn) was read as uPA generation -2%, DT40 TDP1 no CPT -20%, TDP1 cell CPT -20%, HT1080NT lethal -4%, IL1B secr inh -3 and HT1080 IDH1KD tx -9%.
For OC(c1ccc2c(c1)CN(Cc1cccn1-c1cccnc1)CCO2)C1CCCCC1 (stereo not drawn) the results were DT40 TDP1 no CPT -29% and TDP1 cell CPT inconclusive.
CCOc1ccc(C(C(=O)NC2CCCCC2)N(C(=O)Cc2cccs2)c2ccc(-n3cnnn3)c(OC)c2)cc1 (stereo not drawn) was read as uPA generation -9%, DT40 TDP1 no CPT 23µM*, TDP1 cell CPT inconclusive, HT1080NT lethal inconclusive, IL1B secr inh 0 and HT1080 IDH1KD tx inconclusive.
`Cc1ccc(/C=C/C(=O)c2nc3ccccc3[nH]2)cc1` gave uPA generation 1%, DT40 TDP1 no CPT 16µM*, TDP1 cell CPT 21µM*, HT1080NT lethal -9%, IL1B secr inh inconclusive and HT1080 IDH1KD tx 1%.
For Fc1ccc(-c2c[nH]c(=S)n2Cc2ccccc2)cc1 the results were uPA generation -8%, DT40 TDP1 no CPT inconclusive, TDP1 cell CPT 21µM*, HT1080NT lethal -5%, IL1B secr inh inconclusive and HT1080 IDH1KD tx 3%.
O=C(Nc1ccc(OCc2ccccc2)cc1)Nc1nnc([C@@H]2C[C@H](O)[C@@H](CO)O2)s1 was read as DT40 TDP1 no CPT -19%, TDP1 cell CPT inconclusive, HT1080NT lethal -7%, IL1B secr inh 124 and HT1080 IDH1KD tx -1%.
`CCCN(C(=O)c1cccs1)c1nnc(-c2ccncc2)s1` gave uPA generation 5%, DT40 TDP1 no CPT inconclusive, TDP1 cell CPT -24%, HT1080NT lethal 19%, IL1B secr inh -50* and HT1080 IDH1KD tx 13%.
Screening OCCC1CN(Cc2ccon2)CCN1Cc1ccc(F)c(F)c1 (stereo not drawn) returned uPA generation 3%, DT40 TDP1 no CPT -1%, TDP1 cell CPT 1%, HT1080NT lethal 2%, IL1B secr inh 10 and HT1080 IDH1KD tx 6%.
`N#CC1=C(N)Oc2cc(N)ccc2C1c1ccc(Cl)cc1` (stereo not drawn) gave uPA generation -2%, DT40 TDP1 no CPT -1%, TDP1 cell CPT -7%, HT1080NT lethal inconclusive, IL1B secr inh -75* and HT1080 IDH1KD tx inconclusive.
O=C(CSC1=Nc2ccccc2C2=NC(Cc3ccccc3)C(=O)N12)Nc1ccccc1C(F)(F)F (stereo not drawn) was read as DT40 TDP1 no CPT 26µM* and TDP1 cell CPT inconclusive.
`Cc1ccccc1C1c2[nH]c3ccccc3c2C[C@H]2C(=O)N(C3CC3)CC(=O)N12` (stereo partly drawn) gave uPA generation 1%, DT40 TDP1 no CPT inconclusive, TDP1 cell CPT inconclusive, HT1080NT lethal inconclusive, IL1B secr inh 7 and HT1080 IDH1KD tx -7%.
For O=C1NC(c2ccc(O)cc2)Nc2ccccc21 (stereo not drawn) the results were uPA generation -8%, DT40 TDP1 no CPT inconclusive, TDP1 cell CPT inconclusive, HT1080NT lethal inconclusive, IL1B secr inh 21 and HT1080 IDH1KD tx inconclusive.
COc1ccc(Nc2nnc(-c3ccc(C)c(S(=O)(=O)NCc4nc5ccccc5[nH]4)c3)c3ccccc23)cc1 was read as DT40 TDP1 no CPT 10µM* and TDP1 cell CPT 21µM*.
Screening COc1ccc2nc(C)cc(Nc3ccccc3O)c2c1 returned uPA generation -20%, DT40 TDP1 no CPT inconclusive, TDP1 cell CPT 23µM*, HT1080NT lethal -10%, IL1B secr inh inconclusive and HT1080 IDH1KD tx -8%.
For Nc1nc(Sc2ccc(C(F)(F)F)cc2[N+](=O)[O-])n[nH]1 the results were uPA generation 0%, DT40 TDP1 no CPT -18%, TDP1 cell CPT -26%, HT1080NT lethal -13%, IL1B secr inh -9 and HT1080 IDH1KD tx -1%.
`CNc1ccccc(-c2ccc3ccccc3n2)c1=O` gave uPA generation -10%, DT40 TDP1 no CPT 23µM*, TDP1 cell CPT inconclusive, HT1080NT lethal -7%, IL1B secr inh -3 and HT1080 IDH1KD tx -6%.
Screening O=C(CN1CCN(S(=O)(=O)c2ccc(F)c(Cl)c2)CC1)N1CCc2ccccc2C1 returned uPA generation -5%, DT40 TDP1 no CPT 16µM*, TDP1 cell CPT inconclusive, HT1080NT lethal -1%, IL1B secr inh -5 and HT1080 IDH1KD tx -2%.
Screening COc1ccc(C)cc1NC(=O)c1sc2ncn(CC(=O)N3CCCCC3)c(=O)c2c1C returned uPA generation -1%, DT40 TDP1 no CPT -10%, TDP1 cell CPT -28%, HT1080NT lethal 7%, IL1B secr inh 1 and HT1080 IDH1KD tx 14%.
Screening O=C(Nc1cccc(C(=O)N2CCN(c3cccc(Cl)c3)CC2)c1)c1nsc2ccccc12 returned DT40 TDP1 no CPT 16µM* and TDP1 cell CPT 18µM*.

Compound activity: PubChem BioAssay, National Center for Advancing Translational Sciences (NCATS)
